Assay outcomes deposited in PubChem BioAssay by National Center for Advancing Translational Sciences (NCATS).
HCV inh: inhibitors of hepatitis C virus infection; 340,000 compounds, 3.4% hits; Huh7.5.1 HCVcc-Cre infection, luciferase reporter, 44 h; Potency, µM (doses to about 41.8 µM), without a hit: at the highest dose activity change, negative = inhibition, most hits filed as inhibitors; note: potency is the fitted concentration of half-maximal effect; % is set by controls: 0 for no effect and ±100 for the full control effect
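A cell-based infection assay in which seeded cells (1,000 per well) receive test compound after 4 h, are inoculated with HCVcc-Cre at approximately 0.5 moi, and are incubated 44 h before luminescence detection.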
Pf growth 48h: P. falciparum growth inhibition at 48 hours (one generation). P. falciparum luciferase growth in erythrocytes, 48 h. Potency, µM (doses to about 28.7 µM), for the others: at the top dose activity change, negative = inhibition, hits mostly inhibitors. 310,000 compounds, 5.9% hits; note: potency is the fitted concentration of half-maximal effect; % is set by controls: 0 for no effect and ±100 for the full control effect
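Luciferase-expressing parasites in RBCs, 2% Hct / 0.1% parasitemia final; RPMI 1640 + 0.5% Albumax; 37 C, 5% CO2, one generation; luminescence read-out, lower signal = inhibition.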
SARS PLP yeast: blocks SARS-CoV papain-like protease in a yeast assay. S. cerevisiae expressing SARS-CoV PLpro, growth rescue. Potency, µM (top dose mostly 32.9 µM), for inactives: top-dose activity, positive = growth rescue, hits mostly activators. 330,000 compounds, 0.19% hits; calls by dose curve; note: potency is the fitted concentration of half-maximal effect; 0% is about no effect; nearly all actives have a fitted effect of over 55% in size
Pf growth 96h: P. falciparum growth inhibition at 96 hours; P. falciparum luciferase reporter growth, 96 h; 320,000 compounds, 6.9% hits; Potency, µM (doses to about 28.7 µM), for the others: at the top dose activity change, negative = inhibition, hits mostly inhibitors; AID 504834; note: potency is the fitted concentration of half-maximal effect; % is set by controls: 0 for no effect and ±100 for the full control effect
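Luminescence readout: decreased luciferase signal marks inhibited growth of reporter-expressing P. falciparum in infected red cells (2% hematocrit, 0.05% parasitemia final), exposed to compound two generations (96 h, 37 C, 5% CO2).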
HCMV inh: human cytomegalovirus inhibition; HFF cells, HCMV-luciferase reporter, 72 h; stronger effect = lower value; activity change, negative = inhibition, % at 57.5 µM; 410,000 compounds, 4.5% hits; AID 1259415; in the data active = activity change below about -60%; inconclusive = no clear call, values can overlap the other calls; inactive = above about -39%; note: % is set by controls: 0 for no effect and ±100 for the full control effect
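Cell-based, HFFs, 1000 cells/well, 16 h 37C; cpds in DMSO + HCMV-luc, MOI 1 PFU/cell; 72 h 37C; OneGlo luminescence after 5 min RT; norm. to buffer vs Salinomycin 10uM.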
Sm TGR block: inhibitors of Schistosoma mansoni thioredoxin glutathione reductase. 360,000 compounds, 3% hits. Potency, µM (doses to about 114 µM), without a hit: at the top dose activity change, negative = inhibition, hits mostly inhibitors. purified TGR, DTNB reduction, TNB absorbance 405 nm. AID 485364. Q962Y6; note: potency is the fitted concentration of half-maximal effect; % is set by controls: 0 for no effect and ±100 for the full control effect; nearly all actives have a fitted effect of over 60% in size
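Kinetic colorimetric format: TGR-catalysed, NADPH-driven DTNB reduction monitored via TNB absorbance. Enzyme dispensed at 20 nM; compound exposure 15 min at room temperature before reaction start.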
* hit, by the source's call; ? = inconclusive; / = not tested or not shown; ! = repeats disagree; [ ] = remark or other dose. Compounds with a hit are over-represented: about 15% of the library has one in this group of screens. Unless noted, calls come from the whole dose curve; as a rule, active = well fitted curve in the direction sought with a large enough effect; inconclusive = small, poorly fitted or top-dose-only effect, or another doubt; inactive = no such curve, though single readings can be large; an effect the other way counts as inactive or inconclusive.

SMILES	HCV inh	Pf growth 48h	SARS PLP yeast	Pf growth 96h	HCMV inh	Sm TGR block
C[C@H](NC(=O)[C@@H]1Cc2ccccc2CN1C(=O)OC(C)(C)C)C(=O)NCc1ccco1	19%	?	2%	?	-25	40µM*
CCCCN(CCCC)c1ncnc2nc[nH]c12	-19%	-20%	-5%	61%	-91*	/
CCOc1ccc(C2C(=O)N(C3CCCCCC3)CC(=O)N2CCc2ccccc2)cc1OC (configuration not stated)	/	/	/	/	?	2%
COC(=O)CSc1[nH]c2ccc(Br)cc2c1[N+](=O)[O-]	11%	22%	1%	23%	-15	2.5µM*
O=C(N/C(=C/c1ccc(Br)cc1)C(=O)N1CCOCC1)c1cccs1	4%	-3%	0%	-17%	-62*	20%
O=C(Nc1ccc(Cl)cc1)NC1CCCC1Cc1ccco1 (configuration not stated)	-19%	10µM*	-28%	?	/	45µM*
COc1ccc2c(c1)CC/C(=C\C=C\c1ccccc1)C2=O	?	?	3%	?	-10	45µM*
CC(C(=O)Nc1ccccc1C#N)N1C(=O)NC2(CCCCCC2)C1=O (configuration not stated)	?	-4%	-2%	-16%	-5	1%
O=C1NC(c2ccccc2)=C(c2nc3ccccc3s2)C(c2ccc(O)cc2)N1 (configuration not stated)	/	2.1µM*	6%	7.4µM*	/	-10%
COC(=O)c1cccc(NC(=S)Nc2cccc(Cl)c2C)c1	-4%	47%	11%	-8%	-8	-25%
Cc1nnc(NC(=O)c2ccc(S(=O)(=O)N3CCCCC3)cc2)s1	2%	/	3%	/	-29	/
COc1ccc(S(=O)(=O)N2CCc3cc(OC)c(OC)cc3C2)cc1	-25%	0.83µM*	-1%	-6%	-31	0%
O=C(NCc1nc2ccccc2[nH]1)C1=C[C@@H](c2ccccc2)C[C@@H](OCc2ccc(CO)cc2)O1	?	?	-1%	-16%	5	9%
Cc1ccccc1CN1CCCN(Cc2ccc(Cl)cc2)S1(=O)=O	-26%	12%	-5%	0%	-60*	4%
CC(C)CN1CCN(C(=O)COC(=O)c2ccc(S(C)(=O)=O)c([N+](=O)[O-])c2)CC1	/	/	/	/	35	/
O=C(CCS(=O)(=O)c1ccccc1)Nc1nc2c(s1)COc1ccccc1-2	-1%	/	-4%	?	-24	32µM*
O=C(Nc1ccccc1C(=O)NC(Cc1ccccc1)C(=O)O)c1ccccc1 (configuration not stated)	5%	?	0%	?	?	/
COc1ccc(C(=O)N2C[C@H]3C[C@@H](C2)c2cccc(=O)n2C3)cc1OC	30%	1%	8%	0%	16	-11%
COc1ccc(OCc2nnc(SCC(=O)N3C(C)CCCC3C)o2)cc1 (configuration not stated)	23%	?	-1%	?	-9	-12%
CN1CCN(c2c(F)cc3c(=O)c(C(=O)O)cn(CCF)c3c2F)CC1	/	0%	3%	-4%	/	-1%
COc1ccc(C(=O)N/C(=C\c2cccc3ccccc23)C(=O)NCCc2c[nH]c3ccccc23)cc1OC	?	2.9µM*	0%	5.9µM*	-9	-9%
Cc1cccc(/C=N/NC(=O)c2cc(Br)ccc2O)n1	4µM*	30%	-4%	12µM*	-16	-11%
C=C(C)COc1ccc(-c2nc(N)nc(C)c2Oc2ccccc2OC)c(O)c1	?	?	-16%	10%	-31	-26%
O=C(Cn1c(=S)[nH]c2ccccc2c1=O)NCCc1ccccc1	5%	11%	0%	70%	202	-1%
CC(=O)c1sc(NC(=O)CCS(=O)(=O)c2ccc(F)cc2)nc1C	/	/	/	/	-23	/
SMILES	HCV inh	Pf growth 48h	SARS PLP yeast	Pf growth 96h	HCMV inh	Sm TGR block
CN(N)c1ccc2c(C(F)(F)F)cc(C(F)(F)F)nc2n1	8%	-9%	0%	3%	?	1%
O=C(c1cc[n+]([O-])cc1)N1CCCC(N2CCN(c3cccc(C(F)(F)F)c3)CC2)C1 (configuration not stated)	/	12µM*	8%	?	-1	-10%
C=CCN(c1cccc(C(F)(F)F)c1)S(=O)(=O)c1cccc(C(=O)OCC(=O)NC)c1	-1%	?	-5%	12µM*	-24	-10%
CCCC[C@H](CN(N=O)[C@@H](Cc1ccccc1)CN(C)N=O)N(CCc1ccccc1)N=O	-10%	?	1%	?	-23	0%
Cc1c(Cl)cccc1NC(=S)N1CCN(S(=O)(=O)c2cccs2)CC1	-10%	1.9µM*	-1%	?	-22	-1%
CC(C)(C)NC(=O)C(c1ccncc1)N(Cc1ccco1)C(=O)c1ccc(-c2ccccc2)[nH]1 (configuration not stated)	5%	?	-9%	0%	75	10µM*
COc1ccccc1CNC(=O)C1CCN(C2=NS(=O)(=O)C(c3ccc(C)c(C)c3)=C2C)CC1	/	/	/	/	-64*	1%
Cc1ccc(C(=O)N/N=C/c2cc(Br)ccc2O)cn1	?	?	16%	7%	-102*	2%
N#CC1=C(N)N2C(=C(C#N)C1c1ccccc1)Sc1ccccc12 (configuration not stated)	?	-2%	-4%	0%	/	-9%
CC(C)=CC(=O)N1CCC(N2CCC(C(=O)N3CCOCC3)CC2)CC1	16%	-9%	0%	40%	-28	-11%
COCCn1cnc2c1c(=O)n(Cc1ccc(C#N)cc1)c(=O)n2Cc1ccccc1	7%	?	-1%	?	-61*	-6%
CC(=O)Nc1cccc(NC(=O)CSc2nccn2Cc2ccccc2)c1	/	-12%	?	4%	-19	-19%
COc1ccc(COCC(O)CN(Cc2ccco2)Cc2ccccc2O)cc1 (configuration not stated)	15%	8.3µM*	0%	4.7µM*	12	-9%
C[C@H]1[C@@H](NS(=O)(=O)c2cccc([N+](=O)[O-])c2)CC[C@@]23CCCN2C(=O)CCC[C@@H]13	/	/	/	/	11	/
CN1CCN(C(=O)CCCN2C(=O)/C(=C/c3ccc(Cl)cc3)SC2=S)CC1	?	?	4%	10µM*	/	-4%
